# Test results as given in PubChem BioAssay (Tox21).
# Where “and” joins values, the source holds several entries; their conditions need not be identical. Identical values can stand only once. Results filed as inconclusive are left out. Entries that show only a call come without a potency. The source holds several records for some structures; these can differ, active in one and inactive in another. Calls of active or inactive are those of the source. Unless noted, calls come from the whole dose curve; as a rule, active = well fitted curve in the direction sought with a large enough effect in the repeat runs; inconclusive = weak or mixed curves; inactive = no such curve, though single readings can be large; an effect the other way counts as inactive or inconclusive.
# Assays:
# [1] = qHTS assay to identify small molecule antagonists of the retinoic acid receptor (RAR) signaling pathway (AID 1159552; note: nearly all actives have a fitted effect of over 50% in size; note: potency is the fitted concentration of half-maximal effect)
# Outline: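 RARE-luc C3RL4 cells; cpds + 1 uM (final) retinol, 6 hr, 37 C/5% CO2; luciferase reagent, 30 min RT, luminescence readout. Inhibitors of retinol-driven signal scored.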
# [2] = qHTS assay to identify small molecule agonists of the retinoic acid receptor (RAR) signaling pathway (AID 1159553); note: potency is the fitted concentration of half-maximal effect
# Outline: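 Activation of retinol signaling was monitored via a RARE luciferase reporter in C3RL4 cells. After 6 hr compound treatment at 37 C, detection reagent was added for 30 min at room temperature before luminescence reading.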
# [3] = qHTS assay to identify small molecule antagonists of the estrogen related receptor (ERR) signaling pathway from Tox21 library - cell viability counter screen (AID 1224834); note: nearly all actives have a fitted effect of over 30% in size; note: potency is the fitted concentration of half-maximal effect
# Outline: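 CellTiter-Fluor fluorescence measured; ERR cells; 17.5 h compound incubation at 37 C; 30 min reagent step.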
# [4] = target: Luciferin 4-monooxygenase (Photinus pyralis) (UniProt P08659); experiment: qHTS assay to identify small molecule inhibitors of firefly luciferase (AID 1224835); note: nearly all actives have a fitted effect of over 25% in size; note: potency is the fitted concentration of half-maximal effect
# Sequence of Luciferin 4-monooxygenase (Photinus pyralis) (P08659 whole entry, looked up): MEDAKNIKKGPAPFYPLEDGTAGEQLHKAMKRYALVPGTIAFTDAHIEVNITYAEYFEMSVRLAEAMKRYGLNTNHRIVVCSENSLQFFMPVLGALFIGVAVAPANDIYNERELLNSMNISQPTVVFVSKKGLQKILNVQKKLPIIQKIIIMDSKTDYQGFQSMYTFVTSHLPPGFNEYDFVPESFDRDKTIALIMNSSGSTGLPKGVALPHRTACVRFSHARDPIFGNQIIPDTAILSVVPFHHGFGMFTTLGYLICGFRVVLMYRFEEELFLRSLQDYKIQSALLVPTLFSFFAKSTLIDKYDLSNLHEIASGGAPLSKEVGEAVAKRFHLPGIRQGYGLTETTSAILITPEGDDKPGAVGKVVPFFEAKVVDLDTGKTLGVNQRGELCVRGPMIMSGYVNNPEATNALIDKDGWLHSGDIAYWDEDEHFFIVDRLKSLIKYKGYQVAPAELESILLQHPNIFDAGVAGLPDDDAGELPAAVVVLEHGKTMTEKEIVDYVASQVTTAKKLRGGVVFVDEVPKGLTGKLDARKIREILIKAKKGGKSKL
# Outline: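 Inhibition of purified Photinus luciferase is measured by luminescence. Substrate levels (D-luciferin, ATP) sit at their KM values. Each compound is tested in a concentration series.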
# [5] = qHTS assay to identify small molecule antagonists of the estrogen related receptor (ERR) signaling pathway - cell viability counter screen (AID 1224818); note: potency is the fitted concentration of half-maximal effect;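 note: viability measured after 17.5 h of compound exposure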
# Outline: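 In the same ERR cell assay, compound-treated wells (17.5 h, 37 C) were multiplexed with a fluorogenic viability reagent, CellTiter-Fluor, read after 30 min to flag cytotoxic substances.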
# [6] = qHTS assay to identify small molecule antagonists of the estrogen related receptor (ERR) signaling pathway (AID 1224819; note: potency is the fitted concentration of half-maximal effect; nearly all actives have a fitted effect of over 50% in size)
# Outline: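 qHTS in ERR cells, 2,000/well, 1536 format. Cpd (DMSO) added after 6 h settle, 18 h 37 C. One-Glo luminescence, 30 min RT.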
# [7] = qHTS assay to identify small molecule agonists of the estrogen related receptor (ERR) signaling pathway (AID 1224820)
# Outline: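 ERR reporter cell line (from NTP), 2,000 cells/well, incubated 6 h before compound addition, then 18 h at 37 C. Luminescence measured 30 min after One-Glo reagent at room temperature.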
# [8] = qHTS assay to identify small molecule agonists of the estrogen related receptor signaling pathway with the pleiotropic PPARgamma coactivator (PGC) (AID 1224823)
# Outline: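 PGC/ERR reporter cells seeded 6 h, then exposed to compounds (23 nL in DMSO) for 18 h at 37 C. One-Glo luciferase luminescence read after 30 min at room temperature.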
# [9] = qHTS assay to identify small molecule antagonists of the estrogen related receptor signaling pathway with the pleiotropic PPARgamma coactivator (PGC) cell viability counter screen (AID 1224822; note: potency is the fitted concentration of half-maximal effect)
# Outline: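 Compounds in DMSO, with positive and negative controls, were applied to PGC/ERR cells (2,000/well) and left 17.5 h at 37 C before CellTiter-Fluor detection.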
# [10] = tested on: estrogen-related receptor alpha (ERRalpha) with PGC-1alpha coactivator, human; experiment: qHTS assay to identify small molecule antagonists of the estrogen related receptor signaling pathway with the pleiotropic PPARgamma coactivator (PGC) (AID 1224821; calls by dose curve;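 note: series mostly up to about 46 µM; lower luminescence signal means antagonism of PGC/ERR signalling; nearly all actives have a fitted effect of over 50% in size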)
# Outline: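 PGC/ERR reporter cell line, plated 6 h before compound addition, then exposed 18 h at 37 °C. Luciferase activity read by luminescence 30 min after One-Glo addition; decrease indicates antagonism.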
smiles,measurement,setting,value
CNC(=O)c1cc(Oc2ccc(NC(=O)Nc3ccc(Cl)c(C(F)(F)F)c3)cc2)ccn1,Potency,[1],29.8 µM (active)
same,Potency,[2],inactive
same,Potency,[3],26.6 µM (active)
same,Potency,[4],inactive
CC(COC(=O)c1ccccc1)OC(=O)c1ccccc1 (centres undefined),Potency,[1],inactive
same,Potency,[2],inactive
same,Potency,[3],inactive
same,Potency,[4],inactive
CCCCC(CC)COC(=O)c1ccc(O)cc1 (centres undefined),Potency,[1],inactive
same,Potency,[2],inactive
same,Potency,[3],43.1 µM (active)
same,Potency,[4],inactive
O=C(Oc1ccccc1)c1cccc(C(=O)Oc2ccccc2)c1,Potency,[1],inactive
same,Potency,[2],0.456 µM (active)
same,Potency,[5],inactive
same,Potency,[3],inactive
CO[C@H]1C=CO[C@@]2(C)Oc3c(C)c(O)c4c(O)c(cc(O)c4c3C2=O)NC(=O)/C(C)=C\C=C/[C@H](C)[C@H](O)[C@@H](C)[C@@H](O)[C@@H](C)[C@H](OC(C)=O)[C@@H]1C,Potency,[1],inactive
same,Potency,[2],inactive
same,Potency,[3],61.6 µM (active)
same,Potency,[4],inactive
Cc1cc2c(C(C)C)c(O)c(O)c(C=O)c2c(O)c1-c1c(C)cc2c(C(C)C)c(O)c(O)c(C=O)c2c1O,Potency,[1],inactive
same,Potency,[2],inactive
same,Potency,[5],10.2 µM (active)
same,Potency,[6],2.76 µM (active)
same,outcome,[7],inactive
same,outcome,[8],inactive
same,Potency,[3],13.3 µM (active)
same,Potency,[4],inactive
CCCCCCCC/C=C\CCCCCCCC(=O)OCCOC(=O)CCCCCCC/C=C\CCCCCCCC,Potency,[1],inactive
same,Potency,[2],inactive
same,Potency,[3],inactive
same,Potency,[4],inactive
Cc1ccc(N)cc1O,Potency,[1],inactive
same,Potency,[2],12.2 µM (active)
same,Potency,[5],inactive
same,Potency,[9],inactive
Cc1oc(-c2ccccc2)nc1CCOc1ccc(C[C@H](Nc2ccccc2C(=O)c2ccccc2)C(=O)O)cc1,Potency,[1],inactive
O=C(NO)c1ccccc1,Potency,[1],inactive
same,Potency,[2],inactive
same,Potency,[5],inactive
same,outcome,[7],inactive
same,outcome,[10],inactive
same,Potency,[9],inactive
same,outcome,[8],inactive
Nc1ncnc2c1ncn2[C@@H]1O[C@H](COP(=O)(O)O)[C@@H](O)[C@H]1O,Potency,[1],inactive
same,Potency,[2],inactive
same,Potency,[3],inactive
same,Potency,[4],inactive
Cc1cn[nH]c1,Potency,[1],inactive
same,Potency,[2],inactive
same,Potency,[5],inactive
same,Potency,[9],inactive
same,Potency,[4],inactive
NCCCCCCNCCCCCCN,Potency,[1],inactive
same,Potency,[2],inactive
same,Potency,[3],inactive
same,Potency,[4],inactive
C[C@H]1O[C@@H](O[C@H]2[C@@H](O)C[C@H](O[C@H]3[C@@H](O)C[C@H](O[C@H]4CC[C@@]5(C)[C@H](CC[C@@H]6[C@@H]5C[C@@H](O)[C@]5(C)[C@@H](C7=CC(=O)OC7)CC[C@]65O)C4)O[C@@H]3C)O[C@@H]2C)C[C@H](O)[C@@H]1O,Potency,[1],inactive
same,Potency,[2],inactive
same,Potency,[3],86.4 nM (active) and 95.8 nM (active)
CCC1(c2cnc[nH]2)Cc2ccccc2C1,Potency,[1],inactive
same,Potency,[2],inactive
same,Potency,[3],inactive
same,Potency,[4],inactive
CSc1c(Cl)c(Cl)c(Cl)c(Cl)c1Cl,Potency,[1],inactive
same,Potency,[2],inactive
same,Potency,[3],inactive
same,Potency,[4],inactive
COc1cc(C(=O)NS(=O)(=O)c2ccccc2C)ccc1Cc1cn(C)c2ccc(NC(=O)OC3CCCC3)cc12,Potency,[1],inactive
same,Potency,[2],inactive
same,Potency,[3],inactive
same,Potency,[4],27.5 µM (active)
C[C@@H]1CC[C@H]2C(C)(C)[C@H]3C[C@@]12CC[C@@]3(C)O,Potency,[1],inactive
same,Potency,[2],inactive
same,Potency,[3],inactive
same,Potency,[4],inactive
CCOC(=O)N1CCC(=C2c3ccc(Cl)cc3CCc3cccnc32)CC1,Potency,[1],inactive
same,Potency,[2],inactive
same,Potency,[5],inactive
same,outcome,[7],inactive
same,Potency,[9],inactive
same,Potency,[3],24.3 µM (active) and 29.8 µM (active)
same,Potency,[4],inactive
CC1(C)C(=O)N(Br)C(=O)N1Br,Potency,[1],inactive
same,Potency,[2],inactive
same,Potency,[3],inactive
O=C1OC(=O)c2cccc3cccc1c23,Potency,[1],inactive
same,Potency,[2],inactive
same,Potency,[3],inactive
same,Potency,[4],inactive
c1cc2c3c(c1)ccc1cccc(c13)C2,Potency,[1],inactive
same,Potency,[2],inactive
same,Potency,[3],inactive
CC(C)(c1cc(Br)c(O)c(Br)c1)c1cc(Br)c(O)c(Br)c1,Potency,[1],inactive
same,Potency,[2],inactive
same,Potency,[3],inactive
same,Potency,[4],79.4 µM (active) and inactive
Cc1ccc(-n2[nH]c(C)c(N=Nc3cccc(-c4cccc(C(=O)O)c4)c3O)c2=O)cc1C,Potency,[1],inactive
same,Potency,[2],29.8 µM (active)
same,Potency,[3],29.8 µM (active)
same,Potency,[4],38.9 µM (active)
CCCCNc1c(C(=O)OCC)c(C)nc2c1cnn2CC,Potency,[1],inactive
same,Potency,[2],inactive
same,Potency,[5],inactive
same,Potency,[9],inactive
same,Potency,[3],inactive
same,Potency,[4],inactive
CCCCCCCCCCCC(=O)N(CC)CC,Potency,[1],inactive
same,Potency,[2],inactive
same,Potency,[3],inactive
same,Potency,[4],inactive
CCCCCCCCCCCCCOP(=O)(O)O,Potency,[1],inactive
same,Potency,[2],inactive
same,Potency,[3],inactive
CC1=C(/C=C/C(C)=C/C=C/C(C)=C/C(=O)Nc2ccc(O)cc2)C(C)(C)CCC1,Potency,[1],inactive and 29.8 µM (active)
same,Potency,[2],4.98 µM (active) and 2.66 µM (active)
same,outcome,[7],inactive
same,outcome,[10],inactive
same,Potency,[9],13.9 µM (active)
same,outcome,[8],inactive
same,Potency,[3],28 µM (active) and 23.7 µM (active)
same,Potency,[4],inactive
CCC(C)c1cc([N+](=O)[O-])cc([N+](=O)[O-])c1OC(=O)OC(C)C (centres undefined),Potency,[1],34.4 µM (active)
same,Potency,[2],inactive
same,Potency,[3],24.3 µM (active)
same,Potency,[4],inactive
CNCC[C@H](Oc1cccc2ccccc12)c1cccs1,Potency,[1],23.7 µM (active)
Cn1cnc2ncnc(N)c21,Potency,[1],inactive
same,Potency,[2],inactive
same,Potency,[3],inactive
same,Potency,[4],inactive
C/C=C/C=N/NC(=O)c1ccncc1,Potency,[1],inactive
same,Potency,[2],inactive
same,Potency,[3],inactive
same,Potency,[4],inactive
C(=C/c1ccccc1)/c1ccccc1,Potency,[1],inactive
same,Potency,[2],inactive
same,Potency,[3],inactive
same,Potency,[4],inactive
